About 2,000 (36%) of roughly 5,500 compounds were called active. Another 18% or so got no clear call; they are omitted. Cut-off read from the data, not from the text of the source: active = normalized growth mostly below about 0.91 (no sharp cut-off); inconclusive = no clear call, values can overlap the other calls; inactive = mostly above about 0.92. The list shows a part of the results.
Assay: chemical genetic growth profiling, strain panel (AID 1159580);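 note: tested at 20 µM; growth read once vehicle control cultures reached saturation at 30 °C; 1 = growth at the plate median or of vehicle wells; lower values mean less growth of the strain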
Conditions: growth OD

Measured: normalized growth

COc1nc(NC(C)C)nc(NC(C)C)n1
inactive: S. cerevisiae deletion strains, locus YJR075W, strain HOC1, active compounds read low 1 | S. cerevisiae deletion strains, locus YKL009W, strain mrt4, active compounds read low 1.02 | S. cerevisiae deletion strains, locus YKL068W, active compounds read low 1.01 | S. cerevisiae deletion strains, locus YKL085W, strain MDH1 (second series), active compounds read low 1.01 | S. cerevisiae deletion strains, locus YKL085W, strain MDH1, active compounds read low 1.01 | S. cerevisiae deletion strains, locus YKL160W, strain elf1, active compounds read low 1.02 | S. cerevisiae deletion strains, locus YKL190W, strain CNB1, active compounds read low 1.02 | S. cerevisiae deletion strains, locus YKR001C, strain vps1, active compounds read low 1.02 | S. cerevisiae deletion strains, locus YKR026C, strain gcn3, active compounds read low 1.02 | S. cerevisiae deletion strains, locus YKR091W, strain srl3, active compounds read low 1.02 | S. cerevisiae deletion strains, locus YLL001W, strain dnm1, active compounds read low 1.02 | S. cerevisiae deletion strains, locus YLL026W, active compounds read low 1.02 | S. cerevisiae deletion strains, locus YLL041C, strain sdh2, active compounds read low 1.02 | S. cerevisiae deletion strains, locus YLR027C, strain aat2, active compounds read low 1.03 | S. cerevisiae deletion strains, locus YLR039C, strain RIC1, active compounds read low 1.02 | S. cerevisiae deletion strains, locus YLR058C, strain SHM2, active compounds read low 1 | S. cerevisiae deletion strains, locus YLR102C, strain apc9, active compounds read low 1.02 | S. cerevisiae deletion strains, locus YLR113W, strain HOG1, active compounds read low 0.986 | S. cerevisiae deletion strains, locus YLR221C, strain rsa3, active compounds read low 1.04 | S. cerevisiae deletion strains, locus YLR258W, strain gsy2, active compounds read low 1.01 | S. cerevisiae deletion strains, locus YLR262C, strain YPT6 (second series), active compounds read low 1.02 | S. cerevisiae deletion strains, locus YLR262C, strain YPT6, active compounds read low 1.02 | S. cerevisiae deletion strains, locus YLR268W, strain sec22, active compounds read low 1.01 | S. cerevisiae deletion strains, locus YLR320W, strain mms22, active compounds read low 1.04 | S. cerevisiae deletion strains, locus YLR330W, strain CHS5, active compounds read low 1.01 | S. cerevisiae deletion strains, locus YLR342W, strain FKS1 (second series), active compounds read low 1.03 | S. cerevisiae deletion strains, locus YLR342W, strain FKS1, active compounds read low 1.01 | S. cerevisiae deletion strains, locus YLR357W, strain rsc2, active compounds read low 1.03 | S. cerevisiae deletion strains, locus YLR370C, strain arc18, active compounds read low 1.04 | S. cerevisiae deletion strains, locus YLR371W, strain rom2, active compounds read low 1.02 | S. cerevisiae deletion strains, locus YLR384C, strain iki3, active compounds read low 1.03 | S. cerevisiae deletion strains, locus YLR418C, strain cdc73, active compounds read low 1.01 | S. cerevisiae deletion strains, locus YML016C, strain PPZ1, active compounds read low 1.01 | S. cerevisiae deletion strains, locus YML032C, strain rad52, active compounds read low 1.02 | S. cerevisiae deletion strains, locus YML120C, strain ndi1, active compounds read low 1.02 | S. cerevisiae deletion strains, locus YML124C, strain tub3, active compounds read low 1.02 | S. cerevisiae deletion strains, locus YMR058W, strain fet3, active compounds read low 1.03 | S. cerevisiae deletion strains, locus YMR078C, strain ctf18, active compounds read low 1.03 | S. cerevisiae deletion strains, locus YMR125W, strain sto1, active compounds read low 1.03 | S. cerevisiae deletion strains, locus YMR129W, active compounds read low 1.01 | S. cerevisiae deletion strains, locus YMR205C, strain PFK2, active compounds read low 1.01 | S. cerevisiae deletion strains, locus YMR223W, strain ubp8, active compounds read low 1.02 | S. cerevisiae deletion strains, locus YMR231W, strain pep5, active compounds read low 1.02 | S. cerevisiae deletion strains, locus YMR263W, strain SAP30, active compounds read low 1.02 | S. cerevisiae deletion strains, locus YMR307W, strain GAS1, active compounds read low 1.04 | S. cerevisiae deletion strains, locus YNL067W, strain RPL9B, active compounds read low 1.01 | S. cerevisiae deletion strains, locus YNL071W, strain lat1, active compounds read low 1.01 | S. cerevisiae deletion strains, locus YNL128W, strain TEP1, active compounds read low 1 | S. cerevisiae deletion strains, locus YNL153C, strain GIM3, active compounds read low 1.01 | S. cerevisiae deletion strains, locus YNL183C, strain NPR1, active compounds read low 0.999 | S. cerevisiae deletion strains, locus YNL209W, strain ssb2, active compounds read low 1.02 | S. cerevisiae deletion strains, locus YNL233W, strain BNI4, active compounds read low 1.01 | S. cerevisiae deletion strains, locus YNL248C, strain rpa49, active compounds read low 1.04 | S. cerevisiae deletion strains, locus YNL250W, strain rad50, active compounds read low 1.01 | S. cerevisiae deletion strains, locus YNL271C, strain bni1, active compounds read low 1.01 | S. cerevisiae deletion strains, locus YNL298W, strain CLA4, active compounds read low 1.03 | S. cerevisiae deletion strains, locus YNL307C, strain MCK1, active compounds read low 1.03 | S. cerevisiae deletion strains, locus YNL322C, strain KRE1 (second series), active compounds read low 1.02 | S. cerevisiae deletion strains, locus YNL322C, strain KRE1, active compounds read low 1 | S. cerevisiae deletion strains, locus YNR049C, strain mso1, active compounds read low 1.05 | S. cerevisiae deletion strains, locus YNR052C, strain pop2, active compounds read low 1.03 | S. cerevisiae deletion strains, locus YOL006C, strain TOP1, active compounds read low 1.03 | S. cerevisiae deletion strains, locus YOL012C, strain htz1 1.23 | S. cerevisiae deletion strains, locus YOL147C, strain pex11, active compounds read low 1.02 | S. cerevisiae deletion strains, locus YOR001W, strain rrp6, active compounds read low 1.02 | S. cerevisiae deletion strains, locus YOR061W, strain CKA2, active compounds read low 1 | S. cerevisiae deletion strains, locus YOR069W, strain VPS5, active compounds read low 1.01 | S. cerevisiae deletion strains, locus YOR070C, strain gyp1, active compounds read low 1.03 | S. cerevisiae deletion strains, locus YOR080W, strain dia2, active compounds read low 1.03 | S. cerevisiae deletion strains, locus YOR083W, strain WHI5, active compounds read low 1.01 | S. cerevisiae deletion strains, locus YOR106W, strain vam3, active compounds read low 1.02 | S. cerevisiae deletion strains, locus YOR136W, strain idh2, active compounds read low 1.02 | S. cerevisiae deletion strains, locus YOR144C, strain elg1, active compounds read low 1.03 | S. cerevisiae deletion strains, locus YOR184W, strain ser1, active compounds read low 1.03 | S. cerevisiae deletion strains, locus YOR231W, strain MKK1, active compounds read low 1.05 | S. cerevisiae deletion strains, locus YOR265W, strain rbl2, active compounds read low 1.01 | S. cerevisiae deletion strains, locus YOR270C, strain vph1, active compounds read low 1.06 | S. cerevisiae deletion strains, locus YOR290C, strain snf2, active compounds read low 0.997 | S. cerevisiae deletion strains, locus YOR316C, strain cot1, active compounds read low 1.02 | S. cerevisiae deletion strains, locus YPL051W, strain arl3, active compounds read low 1.01 | S. cerevisiae deletion strains, locus YPL055C, strain LGE1, active compounds read low 1.02 | S. cerevisiae deletion strains, locus YPL078C, strain atp4, active compounds read low 1.01 | S. cerevisiae deletion strains, locus YPL106C, strain sse1, active compounds read low 1.01 | S. cerevisiae deletion strains, locus YPL240C, strain hsp82, active compounds read low 1.01 | S. cerevisiae deletion strains, locus YPL241C, strain CIN2, active compounds read low 1.02 | S. cerevisiae deletion strains, locus YPL256C, strain CLN2, active compounds read low 1.08 | S. cerevisiae deletion strains, locus YPR119W, strain clb2, active compounds read low 1.01 | S. cerevisiae deletion strains, locus YPR141C, strain kar3, active compounds read low 1.03 | S. cerevisiae deletion strains, locus YPR163C, strain tif3, active compounds read low 1.02 | S. cerevisiae deletion strains, locus YPR167C, strain met16, active compounds read low 1.02 | S. cerevisiae deletion strains, strain wtn01, active compounds read low 1.01 | S. cerevisiae strains, strain wild type, active compounds read low 1

Source: PubChem BioAssay AID1159580 (chemical genetic matrix, 2015)
